Reference: PubChem BioAssay (NCI)
Compounds without any hit were thinned out: in the full panel of roughly 83,000, 20% have a hit.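 96-well plates, one dose, 48 hours. Percent growth reported; active if below 10.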 Activity calls are given as the source filed them.

Legend:
Experiment in all cases: NCI-60 one-dose screen, 48 h (100 = growth as untreated, 0 = no growth, -100 = all killed)
Settings in all cases: 10 µM
[1] = test system: NCI-H23 lung
[2] = test system: NCI-H226 lung
[3] = test system: NCI-H322M lung
[4] = test system: HOP-62 NSCLC
[5] = test system: NCI-H460 lung
[6] = test system: NCI-H522 lung
[7] = test system: 786-0 renal
[8] = test system: COLO 205 colon
[9] = test system: DU-145 prostate
[10] = test system: K-562 leukemia
[11] = test system: MALME-3M melanoma
[12] = test system: MDA-MB-231 breast
[13] = test system: RXF 393 renal
[14] = test system: SF-268 CNS
[15] = test system: SF-295 CNS
[16] = test system: SF-539 CNS
[17] = test system: UACC-257 melanoma
[18] = test system: M14 melanoma
[19] = test system: HCT-15 colon
[20] = test system: A549/ATCC NSCLC

Measured: growth

O=C1/C(=C/c2ccc([N+](=O)[O-])s2)Oc2ccccc21
active: [1] -37% | [2] -0.59% | [3] -21.5% | [4] 3.77% | [5] -27.7% | [6] -68.8% | [7] -37% | [8] -69.2% | [9] 4.99% | [10] -14.5% | [11] -60.9% | [12] -70.3% | [13] -81.1% | [14] -54.2% | [15] -37.4% | [16] -77% | [17] -54.6% | [18] -40.9% | [19] -15.5%

COc1ccc(/C=C/C(=O)Nc2ccc(-c3nc4ccc(F)cc4s3)cc2)cc1
inactive: [1] 86.3% | [2] 72.3% | [3] 104% | [4] 109% | [5] 99.1% | [6] 85.5% | [7] 80.6% | [8] 110% | [9] 118% | [10] 79.6% | [12] 97% | [13] 101% | [14] 112% | [15] 95.5% | [16] 111% | [17] 94.9% | [18] 102% | [19] 105%

CCC(=O)N1C/C(=C/c2ccc(OC)cc2)C(=O)/C(=C/c2ccc(OC)cc2)C1
inactive: [1] 63.9% | [2] 29.5% | [3] 111% | [4] 20.5% | [5] 61.4% | [6] 20.6% | [8] 27.2% | [9] 18.7% | [12] 19.4% | [14] 24% | [16] 54.7% | [17] 43.4%
active: [7] 4.83% | [10] 1.72% | [11] -9.29% | [13] -66.7% | [15] -5.17% | [18] -16.5% | [19] 4.21%

CCN1CCC2(CC1)OC(c1ccccc1)C(c1ccccc1)O2 (stereo not drawn)
inactive: [1] 106% | [2] 96.6% | [3] 133% | [4] 114% | [5] 118% | [6] 116% | [7] 92.7% | [8] 106% | [9] 115% | [10] 88.2% | [12] 122% | [13] 109% | [14] 108% | [15] 111% | [16] 116% | [17] 116% | [18] 112% | [19] 106%

CCCCOc1ccc(NC(=O)Nc2nnc(C)s2)cc1
active: [6] -36.8%
inactive: [1] 96.8% | [2] 101% | [3] 103% | [4] 102% | [5] 102% | [7] 93.5% | [8] 120% | [9] 120% | [10] 83.8% | [11] 118% | [12] 90.7% | [13] 110% | [14] 109% | [15] 87.4% | [16] 95.3% | [17] 22.5% | [18] 91.4% | [19] 99.5%

Nc1ncn([C@@H]2O[C@H](CO)[C@@H](O)[C@H]2O)c(=O)n1
inactive: [1] 37.2% | [2] 45.9% | [3] 15.9% | [20] 16.5% | [7] 23.8% | [9] 11.5% | [14] 33.8% | [15] 28.4% | [17] 48% | [18] 19.7% | [19] 22.9%
active: [4] 2.42% | [5] -1.73% | [6] 4.49% | [8] 6.61% | [12] -3.92% | [16] 3.27%

O=C1/C(=C\c2ccc(Br)cc2)CN(C(=O)c2ccccc2F)C/C1=C\c1ccc(Br)cc1
active: [2] -30.3% | [4] -7.85% | [6] -1.44% | [7] -52.4% | [8] 5.27% | [9] 6.51% | [10] 1.26% | [11] -2.95% | [12] -4.72% | [13] -76.6% | [14] 4.14% | [15] -19.9% | [16] 3.38% | [18] -47.8% | [19] 5.63%
inactive: [1] 23.5% | [3] 60.7% | [5] 43.3% | [17] 30.6%

COc1cc(/C=C/C(=O)c2ccc(Cl)cc2)ccc1OS(=O)(=O)c1ccc(C)cc1
inactive: [1] 99.3% | [2] 98.5% | [3] 96.7% | [4] 95.1% | [5] 103% | [6] 81.7% | [7] 102% | [8] 110% | [9] 105% | [10] 14.9% | [11] 101% | [12] 90.9% | [13] 117% | [14] 102% | [15] 94.2% | [16] 111% | [17] 110% | [18] 105% | [19] 66%
